An excerpt weighted towards active compounds, which were near 2% of everything screened.
Jurkat NFkB inh – inhibitors of induced NF-kB luciferase reporter, primary screen, TCR NF-kB activation inhibitor project, cell-based, luminescence, uHTS; Jurkat, PMA/ionomycin-induced NF-kB luciferase reporter; 0.53% of 330,000 active; inhibition, % at 4 µM; in the data active = inhibition above about 50%
GalR3 antag – GalR3 antagonists in HEK293 cells, primary screen, cell-based, fluorescence readout | Galanin receptor type 3 (Homo sapiens), O60755 | HEK293 GalR3-CNG cAMP membrane potential fluorescence; galR3 body fused to GalR1 C-terminus | inhibition, % at 3 µM | 0.44% of 360,000 active;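 active = inhibition above the screen-wide average plus 3 SD, cut at about 13% in these data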;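 also: forskolin and galanin both at EC90 stimulate the cells; cAMP rise reported by CNG channel membrane potential dye signal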
Target sequence (O60755 1-299 limits assumed): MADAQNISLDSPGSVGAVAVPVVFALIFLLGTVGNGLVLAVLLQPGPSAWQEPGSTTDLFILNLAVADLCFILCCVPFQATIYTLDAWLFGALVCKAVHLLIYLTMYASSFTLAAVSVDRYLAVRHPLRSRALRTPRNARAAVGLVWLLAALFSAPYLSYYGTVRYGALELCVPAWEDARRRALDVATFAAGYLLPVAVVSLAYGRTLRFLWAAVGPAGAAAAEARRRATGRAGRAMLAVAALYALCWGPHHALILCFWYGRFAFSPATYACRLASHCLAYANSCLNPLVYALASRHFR
697 NFkB inh – inhibitors of PMA/ionomycin-induced NF-kB reporter, 697 cells, primary screen, B-cell NF-kB inhibitor project, cell-based, luminescence, uHTS | 697 B-cell NF-kB luciferase reporter, 16 h | inhibition, % at 4 µM | 0.33% of 330,000 active; in the data active = inhibition above about 35%
Gli-Sufu antag – Gli-Sufu pathway antagonists, primary screen, luciferase luminescence, Sufu-KO-LIGHT cells, uHTS; Sufu-KO-LIGHT fibroblasts, Gli luciferase reporter luminescence; 0.74% of 340,000 active; inhibition, % at 5 µM; AID 588413, 2011;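 active = inhibition above about 55%, limit read from the data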
COUP-TFII inh – NR2F2 transcriptional activity inhibitors, primary screen, cell-based, luciferase reporter, HEK293T, luminescence; HEK293T NGFI-A luciferase reporter; COUP transcription factor 2 (Homo sapiens), P24468; inhibition, % at 8.6 µM; 0.7% of 370,000 active;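 active = inhibition above a per-plate cutoff, mean inhibition of test wells between control levels plus 3 SD, cut at about 38% in these data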;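 also: cells cotransfected with COUP-TFII expression vector driving the NGFI-A reporter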
Gli antag conf – Gli-SUFU pathway antagonists, confirmation, single concentration, luciferase luminescence, Sufu-KO-LIGHT cells; shares compounds with Gli-Sufu antag; Gli luciferase reporter; inhibition, % at 5 µM; 40% of 2,500 active;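 active = mean inhibition at 5 µM reaching about 45%, limit read from the data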
Gli cytotox – cytotoxicity in Sufu-KO-LIGHT cells, confirmation, cytotoxicity control for Gli-SUFU antagonist project, cell-based, ATP luminescence, single concentration; AID 651994, 2013; shares compounds with Gli-Sufu antag; cytotoxicity, % at 5 µM; 32% of 2,500 active;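 active = mean cytotoxicity at 5 µM above about 25%, limit read from the data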;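 also: cells exposed to compound overnight for roughly 16 to 18 hours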
Wnt3a cs – Wnt3a reporter signal inhibition, confirmation, counter-screen for Gli-SUFU antagonist project, Wnt-LIGHT cells, luminescence, single concentration | Wnt3a-driven luciferase reporter | inhibition, % at 6.25 µM | 20% of 2,500 active | shares compounds with Gli-Sufu antag;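 active = mean inhibition above about 25%, limit read from the data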
Each line names hits and unclear results; the compound was inactive in the other large screens (follow-up assays come after a bar, where shown).

COc1ccc(N2C(=O)CC(NCc3ccncc3)C2=O)cc1 (stereo not given)	none
COc1cc(OC)c(/C=N/NC(=O)COc2cccc3cccnc23)c(OC)c1	Gli-Sufu antag 56 | Gli antag conf inactive | Gli cytotox inactive | Wnt3a cs inactive
COc1ccc(CNCCc2ccc(Cl)cc2)cc1OCc1ccccc1	none (no result: GalR3 antag, COUP-TFII inh) | Gli antag conf inactive | Gli cytotox inactive | Wnt3a cs inactive
Cc1cc(-c2nnc(SCC(=O)Nc3ccccc3C(F)(F)F)o2)c(C)n1-c1ccccc1	Gli-Sufu antag 57 | Gli antag conf 67 | Gli cytotox inactive | Wnt3a cs 64
COCCNC(=S)NCc1ccc2[nH]c3c(c2c1)CCCC3	Gli-Sufu antag 92 | Gli antag conf inactive | Gli cytotox 26 | Wnt3a cs inactive
Cc1cc(NS(=O)(=O)c2ccc(NC(=O)CSc3nc4sc(C)c(C)c4c(=O)n3Cc3ccco3)cc2)nc(C)n1	none (no result: Jurkat NFkB inh, GalR3 antag, 697 NFkB inh, Gli-Sufu antag)
COc1ccc(OC)c(/C=C2\SC(N3CCCC(C)C3)=NC2=O)c1 (stereo not given)	Gli-Sufu antag 64 | Gli antag conf inactive | Gli cytotox inactive | Wnt3a cs inactive
CCOC(=O)N1CCN(C(=O)Cc2cccc3ccccc23)CC1	none
COc1ccc(-c2nn(-c3ccccc3)cc2/C=N/NC(=O)c2ccc(Br)o2)cc1	none | Gli antag conf 63.0 | Gli cytotox inactive | Wnt3a cs inactive
